The source of these data is PubChem BioAssay (NCATS).

Records with an inconclusive call do not appear. Unmarked numbers belong to inactive results. Calls of active or inactive are those of the source.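 The calls were made as follows: active = dose-dependent loss of cell ATP signal giving a full or clear fitted curve, ranked by lower potency value; inconclusive = weak partial curve or response only at the top dose; inactive = no loss of viability signal.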
Potency is read from the fitted curve at half-maximal effect.

The experiment is described as follows: Cell Viability - Jurkat (AID 426).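 Also: cells exposed to compound for 40 hours at 37 °C before ATP read.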 The conditions noted are these: qHTS. The text has this: NIH Chemical Genomics Center [NCGC]
NIH Molecular Libraries Screening Centers Network [MLSCN]
National Institutes of Environmental Health Sciences [NIEHS]
National Toxicology Program [NTP]
We have developed a 1536-well cell-based assay for quantitative high throughput screening (qHTS) against a number of cell lines to determine in vitro cytotoxicity of small molecules. This particular assay uses the Jurkat cell line (Clone E6-1) which is derived from the human T cell leukemia.
NCGC Assay Protocol Summary:
The CellTiter-Glo luminescent cell viability assay (Promega) is a homogeneous method to measure the number of viable cells in culture. The end point readout of this assay is based on quantitation of intracellular ATP, an indicator of metabolic activity, using the luciferase reaction. Luciferase catalyzes the oxidation of beetle Luciferin to oxyluciferin and light in the presence of ATP. The luminescent signal is proportional to amount of ATP present.
Using the CellTiter-Glo luminescent cell viability assay, the amount of cellular ATP was measured in the Jurkat cell line with complete culture medium following compound treatment for 40 hours. The assay was performed in opaque white Kalypsys 1536-well plates. In the screen, tamoxifen and doxorubicin were used as positive controls. Library compounds were measured for their ability to cause acute toxicity in the cell line, as reflected by a decrease in intracellular ATP levels, in a concentration-dependent manner. […] AC50 values were determined from concentration-response data modeled with the standard Hill equation.
qHTS protocol for CellTiter Glo Jurkat cellular assay
[Step] [Parameter] [Value] [Description]
1. Reagent; 5 uL; 5000 Jurkat cells/well
3. Controls; 23 nL; Tamoxifen 0.34 uM to 100 uM & Doxorubicin 0.02 nM to 100 uM
4. Time; 40 hr; 37 °C incubation
5. Reagent; 5 uL; CellTiter Glo reagent
6. Time; 20 min; Room Temperature
7. Detection; Luminescence; Viewlux plate reader
Keywords: cell viability, cytotoxicity, Jurkat cell line, luminescence, NTPHTS, NTPHTS_NCGC, NIEHS, EPA, DSSTox, MLSMR, MLSCN, NIH Roadmap, qHTS, NCGC
As for `Clc1ccc(COC(Cn2ccnc2)c2ccc(Cl)cc2Cl)cc1` (stereo not given), the Potency is 81.7 µM (active).

For `c1ccc2c(c1)Nc1ccccc1S2`, the Potency is over 92 µM.

As for `OCCOc1ccccc1`, the Potency was over 92 µM.

As for `CNCC(O)c1ccc(O)cc1` (stereo not given), the Potency is over 92 µM.

As to `CCOP(=S)(OCC)Oc1cc(C)nc(C(C)C)n1`, the Potency was over 92 µM.

For the compound `NCC(O)c1ccc(O)cc1` (stereo not given), the Potency was over 92 µM.

Consider `CCCC(C)(COC(N)=O)COC(=O)NC(C)C` (stereo not given), for which the Potency was over 92 µM.

`C[C@]12C/C(=C/O)C(=O)C[C@@H]1CC[C@@H]1[C@@H]2CC[C@@]2(C)[C@H]1CC[C@]2(C)O`: the Potency is 54.9 µM (active).

For `N[C@@H](Cc1ccc(N(CCCl)CCCl)cc1)C(=O)O`, the Potency is 18.3 µM (active).

With `Oc1ccc(Cl)cc1Cc1ccccc1`, the Potency was over 92 µM.
